According to PubChem BioAssay:
“And” between values parts separate entries of the source, which are not always exact repeats. Identical values can stand only once. Results filed as inconclusive are left out. The source made the active and inactive calls.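 Rule for the calls, unless noted: active = normalized viability below 100% at a tested concentration; inactive = the rest.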

What was measured:
[1] = growth inhibition of DIPG glioma cells, dose response, cell-based, SU-DIPG-XVII, MIPE5.0, CellTiter-Glo, qHTS (AID 1347060; cut-off not given, nearly all actives have AC50 up to about 26 µM;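 for AC50: cells exposed to compound for 48 hours before viability readout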); conditions: SU-DIPG-XVII viability, CellTiter-Glo ATP luminescence
[2] = growth inhibition of DIPG glioma cells, dose response, cell-based, JHH-DIPG-1, MIPE4.0, CellTiter-Glo, qHTS (AID 1347062; cut-off not given, nearly all actives have AC50 up to about 27 µM;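 for AC50: cells exposed to compound for two days before readout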); conditions: JHH-DIPG-1 viability, CellTiter-Glo ATP luminescence
[3] = growth inhibition of DIPG glioma cells, dose response, cell-based, SU-DIPG-XIII, MIPE5.0, CellTiter-Glo, qHTS (AID 1347064; cut-off not given, nearly all actives have AC50 up to about 23 µM;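 for AC50: cells exposed to compound for 48 hours before the viability read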); conditions: SU-DIPG-XIII viability, CellTiter-Glo ATP luminescence
[4] = viability loss in pontine glioma line – cell-based, SU-DIPG-XXV, MIPE5.0, CellTiter-Glo, qHTS, dose response (AID 1347065; cut-off not given, nearly all actives have AC50 up to about 26 µM;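 note: cells exposed to compound for 48 hours before ATP readout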); conditions: CellTiter-Glo ATP luminescence
[5] = SU-DIPG-VI glioma cell viability, MIPE4.0 library, CellTiter-Glo luminescence, qHTS (AID 1347066; cut-off not given, nearly all actives have AC50 up to about 30 µM;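 note: cells exposed to compound for 48 hours before readout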); conditions: CellTiter-Glo ATP luminescence
[6] = JHH-DIPG-1 glioma cell viability, MIPE5.0 library, CellTiter-Glo luminescence, qHTS (AID 1347067; cut-off not given, nearly all actives have AC50 up to about 26 µM;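 note: cells exposed to compound for 48 hours before readout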); conditions: JHH-DIPG-1 glioma viability, CellTiter-Glo ATP luminescence
[7] = SU-DIPG-XXV glioma cell viability, MIPE5.0 library, qHTS (AID 1347068; cut-off not given, nearly all actives have IC50 up to about 30 µM;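 for IC50: cells exposed to compound for 48 hours before viability readout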)
[8] = sensitizers of A549 cells to miR-34 induction, primary screen, imaging, A549 dox-inducible miR-34, nuclei and caspase counts (AID 1347080;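 active = compounds whose cell count with miR-34 switched on is under 0.7 times the count with it off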); conditions: A549 miR-34 inducible, Hoechst nuclei count, 48 h
[9] = modifiers of HSF1 nuclear foci, imaging, Selleck Cancer Library (AID 1347162; in the data active = plate-normalised HSF1 focus index below about 0.46); conditions: human cells, at 10 µM; SSMD: measured here: HSF1 foci SSMD mean; cell count: measured here: cell number; plate-normalised HSF1 focus index: stronger effect = lower value
[10] = survival rescue of mitochondrial mutant cells in low glucose, primary screen, MELAS cybrids, Rieske KO mouse fibroblasts, CellTiter-Glo (AID 1508586;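 active = mean z-score across replicates of 1.96 or higher in either the MELAS or the Rieske mutant cell line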;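 note: z relative to plate mean and SD of compound and empty wells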)
[11] = ovarian cancer cell viability with rucaparib, profiling panel, oncology-focused library, rucaparib conditional (AID 1508598); conditions: patient-derived ovarian cancer cells, CellTiter-Glo viability, 144 h, stronger effect = lower value
[12] = stronger effect = lower value, cell number ratio, induced over uninduced
[13] = measured here: relative caspase fold change +Dox/-Dox
[14] = measured here: total cells with miR-34 induction, stronger effect = lower value
[15] = measured here: total cells without miR-34 induction
[16] = MELAS cybrid survival, CellTiter-Glo 48 h, stronger effect = higher value
[17] = Rieske KO mouse fibroblast survival, CellTiter-Glo 72 h
[18] = at 0.000305 µM, OCI-C5x cells, with rucaparib 10 µM, 100% = cells with rucaparib alone
[19] = at 0.000305 µM, OCI-C5x cells, without rucaparib
[20] = at 0.000305 µM, OCI-P5x cells, with rucaparib 20 µM, 100% = cells with rucaparib alone
[21] = at 0.000305 µM, OCI-P5x cells, without rucaparib
[22] = at 0.00122 µM, OCI-C5x cells, with rucaparib 10 µM, 100% = cells with rucaparib alone
[23] = at 0.00122 µM, OCI-C5x cells, without rucaparib
[24] = at 0.00122 µM, OCI-P5x cells, with rucaparib 20 µM, 100% = cells with rucaparib alone
[25] = at 0.00122 µM, OCI-P5x cells, without rucaparib
[26] = at 0.00488 µM, OCI-C5x cells, with rucaparib 10 µM, 100% = cells with rucaparib alone
[27] = at 0.00488 µM, OCI-C5x cells, without rucaparib
[28] = at 0.00488 µM, OCI-P5x cells, with rucaparib 20 µM, 100% = cells with rucaparib alone
[29] = at 0.00488 µM, OCI-P5x cells, without rucaparib
[30] = at 0.0195 µM, OCI-C5x cells, with rucaparib 10 µM, 100% = cells with rucaparib alone
[31] = at 0.0195 µM, OCI-C5x cells, without rucaparib
[32] = at 0.0195 µM, OCI-P5x cells, with rucaparib 20 µM, 100% = cells with rucaparib alone
[33] = at 0.0195 µM, OCI-P5x cells, without rucaparib
[34] = at 0.0781 µM, OCI-C5x cells, with rucaparib 10 µM, 100% = cells with rucaparib alone
[35] = at 0.0781 µM, OCI-C5x cells, without rucaparib
[36] = at 0.0781 µM, OCI-P5x cells, with rucaparib 20 µM, 100% = cells with rucaparib alone
[37] = at 0.0781 µM, OCI-P5x cells, without rucaparib
[38] = at 0.313 µM, OCI-C5x cells, with rucaparib 10 µM, 100% = cells with rucaparib alone
[39] = at 0.313 µM, OCI-C5x cells, without rucaparib
[40] = at 0.313 µM, OCI-P5x cells, with rucaparib 20 µM, 100% = cells with rucaparib alone
[41] = at 0.313 µM, OCI-P5x cells, without rucaparib
[42] = at 1.25 µM, OCI-C5x cells, with rucaparib 10 µM, 100% = cells with rucaparib alone
[43] = at 1.25 µM, OCI-C5x cells, without rucaparib
[44] = at 1.25 µM, OCI-P5x cells, with rucaparib 20 µM, 100% = cells with rucaparib alone
[45] = at 1.25 µM, OCI-P5x cells, without rucaparib
[46] = at 5 µM, OCI-C5x cells, with rucaparib 10 µM, 100% = cells with rucaparib alone
[47] = at 5 µM, OCI-C5x cells, without rucaparib
[48] = at 5 µM, OCI-P5x cells, with rucaparib 20 µM, 100% = cells with rucaparib alone
[49] = at 5 µM, OCI-P5x cells, without rucaparib

O=S(=O)(O)c1ccc2cc(N=Nc3cc(S(=O)(=O)O)c4cccnc4c3O)ccc2c1
outcome [1]: inactive
outcome [2]: inactive
outcome [3]: inactive
outcome [4]: inactive
outcome [5]: inactive
outcome [6]: inactive
outcome [7]: inactive

CN(C(=O)c1ccc(F)cc1C(F)(F)F)C1CCN(c2nnc(-c3ccnn3C)c3ccccc23)CC1
outcome [1]: inactive
outcome [2]: inactive
outcome [3]: inactive
outcome [4]: inactive
outcome [5]: inactive
outcome [6]: inactive
outcome [7]: inactive

CCN(CCO)CCCOc1ccc2c(Nc3cc(CC(=O)Nc4cccc(F)c4)[nH]n3)ncnc2c1
AC50 [1]: 235 nM (active)
outcome [2]: inactive
AC50 [4]: 148 nM (active)
outcome [5]: inactive
fold change [8, 12]: 0.945 (inactive)
fold change [8, 13]: 0.861
cell count [8, 14]: 2110
cell count [8, 15]: 2230
SSMD [9]: 1.14
cell count [9]: 7480
plate-normalised HSF1 focus index [9]: 1.04 (inactive)
z-score [10, 16]: -0.237 (inactive)
z-score [10, 17]: 0.586
viability [11, 18]: 106% (inactive)
viability [11, 19]: 113% (inactive)
viability [11, 20]: 110% (inactive)
viability [11, 21]: 110% (inactive)
viability [11, 22]: 103% (inactive)
viability [11, 23]: 118% (inactive)
viability [11, 24]: 115% (inactive)
viability [11, 25]: 108% (inactive)
viability [11, 26]: 114% (inactive)
viability [11, 27]: 112% (inactive)
viability [11, 28]: 115% (inactive)
viability [11, 29]: 111% (inactive)
viability [11, 30]: 109% (inactive)
viability [11, 31]: 91.6% (active)
viability [11, 32]: 104% (inactive)
viability [11, 33]: 106% (inactive)
viability [11, 34]: 81% (active)
viability [11, 35]: 77.3% (active)
viability [11, 36]: 104% (inactive)
viability [11, 37]: 80.5% (active)
viability [11, 38]: 65.1% (active)
viability [11, 39]: 80.3% (active)
viability [11, 40]: 82.3% (active)
viability [11, 41]: 65.3% (active)
viability [11, 42]: 83.4% (active)
viability [11, 43]: 83% (active)
viability [11, 44]: 86.7% (active)
viability [11, 45]: 62% (active)
viability [11, 46]: 107% (inactive)
viability [11, 47]: 95.3% (active)
viability [11, 48]: 83.1% (active)
viability [11, 49]: 58.7% (active)

O=C(Nc1cc(Cl)cc2c1[nH]c1cnccc12)c1cccnc1
outcome [1]: inactive
outcome [2]: inactive
outcome [3]: inactive
outcome [4]: inactive
outcome [5]: inactive
outcome [6]: inactive
outcome [7]: inactive

O=C(O)CCNc1cc(N2CCc3ccccc3CC2)nc(-c2ccccn2)n1
outcome [1]: inactive
outcome [2]: inactive
outcome [3]: inactive
outcome [4]: inactive
outcome [5]: inactive
outcome [6]: inactive
outcome [7]: inactive

O=c1ncn2nc(Sc3ccc(F)cc3F)ccc2c1-c1c(Cl)cccc1Cl
outcome [1]: inactive
outcome [2]: inactive
outcome [3]: inactive
outcome [5]: inactive
outcome [6]: inactive
outcome [7]: inactive
fold change [8, 12]: 0.89 (inactive)
fold change [8, 13]: 1.87
cell count [8, 14]: 6460
cell count [8, 15]: 7250
z-score [10, 16]: -0.528 (inactive)
z-score [10, 17]: 1.18

N#Cc1cc(NC(=O)Nc2nnc(-c3ccncc3)s2)ccc1-c1cn[nH]c1
AC50 [1]: 372 nM (active)
outcome [2]: inactive
outcome [3]: inactive
outcome [4]: inactive
outcome [5]: inactive
outcome [7]: inactive

O=C1NC(=O)/C(=C/c2cccc(C(F)(F)F)c2)S1
outcome [1]: inactive
outcome [2]: inactive
outcome [4]: inactive
outcome [5]: inactive
outcome [6]: inactive
outcome [7]: inactive

CC[C@@H]1C(=O)N(C)c2cnc(Nc3ccc(C(=O)NC4CCN(C)CC4)cc3OC)nc2N1C1CCCC1
AC50 [1]: 66.1 nM (active)
AC50 [2]: 8.33 µM (active)
AC50 [3]: 1.48 µM (active)
AC50 [4]: 37.2 nM (active)
AC50 [5]: 20.9 µM (active)
SSMD [9]: 4.3
cell count [9]: 7240
plate-normalised HSF1 focus index [9]: 1.16 (inactive)
viability [11, 18]: 116% (inactive)
viability [11, 19]: 133% (inactive)
viability [11, 20]: 89.2% (active)
viability [11, 21]: 77.1% (active)
viability [11, 22]: 126% (inactive)
viability [11, 23]: 124% (inactive)
viability [11, 24]: 89.5% (active)
viability [11, 25]: 50.9% (active)
viability [11, 26]: 51.4% (active)
viability [11, 27]: 47.2% (active)
viability [11, 28]: 74.9% (active)
viability [11, 29]: 17% (active)
viability [11, 30]: 40.7% (active)
viability [11, 31]: 37.1% (active)
viability [11, 32]: 71.7% (active)
viability [11, 33]: 18.2% (active)
viability [11, 34]: 38.3% (active)
viability [11, 35]: 30.4% (active)
viability [11, 36]: 66.7% (active)
viability [11, 37]: 16.5% (active)
viability [11, 38]: 32.5% (active)
viability [11, 39]: 30.3% (active)
viability [11, 40]: 48.5% (active)
viability [11, 41]: 15.8% (active)
viability [11, 42]: 15.9% (active)
viability [11, 43]: 18.2% (active)
viability [11, 44]: 43% (active)
viability [11, 45]: 15.1% (active)
viability [11, 46]: 18% (active)
viability [11, 47]: 21.9% (active)
viability [11, 48]: 34.3% (active)
viability [11, 49]: 15.2% (active)

COc1cccc2c1C(=O)c1c(O)c3c(c(O)c1C2=O)C[C@@](O)(C(=O)CO)C[C@@H]3O[C@H]1C[C@H](N)[C@H](OC2CCCCO2)[C@H](C)O1 (stereo partly drawn)
AC50 [1]: 417 nM (active) and 332 nM (active)
AC50 [2]: 16.6 µM (active)
AC50 [3]: 2.95 µM (active) and 833 nM (active)
AC50 [4]: 4.68 µM (active) and 1.66 µM (active)
AC50 [6]: 2.95 µM (active) and 2.35 µM (active)
IC50 [7]: 6.61 µM (active) and 9.34 µM (active)

CCC[C@H](Nc1nc(-c2ccc(NC(=O)NCC)c(OC)c2)ncc1C)c1cccnc1
AC50 [1]: 132 nM (active)
AC50 [2]: 0.0148 µM (active)
AC50 [3]: 0.186 µM (active)
AC50 [4]: 118 nM (active)
AC50 [6]: 132 nM (active)
viability [11, 18]: 92.2% (active)
viability [11, 19]: 101% (inactive)
viability [11, 20]: 107% (inactive)
viability [11, 21]: 99.6% (active)
viability [11, 22]: 104% (inactive)
viability [11, 23]: 103% (inactive)
viability [11, 24]: 103% (inactive)
viability [11, 25]: 97.7% (active)
viability [11, 26]: 104% (inactive)
viability [11, 27]: 110% (inactive)
viability [11, 28]: 100% (inactive)
viability [11, 29]: 90.5% (active)
viability [11, 30]: 98.1% (active)
viability [11, 31]: 30.6% (active)
viability [11, 32]: 85.4% (active)
viability [11, 33]: 15.9% (active)
viability [11, 34]: 35.4% (active)
viability [11, 35]: 23.5% (active)
viability [11, 36]: 51.3% (active)
viability [11, 37]: 13% (active)
viability [11, 38]: 39.7% (active)
viability [11, 39]: 22.5% (active)
viability [11, 40]: 44.4% (active)
viability [11, 41]: 11% (active)
viability [11, 42]: 38% (active)
